Test results: ChEMBL document CHEMBL3988442, “University of Dundee, Small-Polar-MMV Screening Library” (2021)
For some of these results: Results with a measured potency or affinity are listed apart.

Assays:
Design in all cases: scale not given: direction of the effect not stated beside the values
[1] = molecular target: Protein translocase subunit SecA (Escherichia coli (strain K12)) (UniProt P10408); assay: Assay to Identify E. coli SecA ATPase Inhibitors; format: functional; details: 30 µM
[2] = molecular target: T1, Ubiquitin-activating enzyme e1, putative (Leishmania donovani (strain BPK282A1)) (UniProt E9BSI1); assay: Leishmania donovani Ubiquitin Activating Enzyme (LdE1); format: functional; details: 30 µM
T1 sequence (whole entry): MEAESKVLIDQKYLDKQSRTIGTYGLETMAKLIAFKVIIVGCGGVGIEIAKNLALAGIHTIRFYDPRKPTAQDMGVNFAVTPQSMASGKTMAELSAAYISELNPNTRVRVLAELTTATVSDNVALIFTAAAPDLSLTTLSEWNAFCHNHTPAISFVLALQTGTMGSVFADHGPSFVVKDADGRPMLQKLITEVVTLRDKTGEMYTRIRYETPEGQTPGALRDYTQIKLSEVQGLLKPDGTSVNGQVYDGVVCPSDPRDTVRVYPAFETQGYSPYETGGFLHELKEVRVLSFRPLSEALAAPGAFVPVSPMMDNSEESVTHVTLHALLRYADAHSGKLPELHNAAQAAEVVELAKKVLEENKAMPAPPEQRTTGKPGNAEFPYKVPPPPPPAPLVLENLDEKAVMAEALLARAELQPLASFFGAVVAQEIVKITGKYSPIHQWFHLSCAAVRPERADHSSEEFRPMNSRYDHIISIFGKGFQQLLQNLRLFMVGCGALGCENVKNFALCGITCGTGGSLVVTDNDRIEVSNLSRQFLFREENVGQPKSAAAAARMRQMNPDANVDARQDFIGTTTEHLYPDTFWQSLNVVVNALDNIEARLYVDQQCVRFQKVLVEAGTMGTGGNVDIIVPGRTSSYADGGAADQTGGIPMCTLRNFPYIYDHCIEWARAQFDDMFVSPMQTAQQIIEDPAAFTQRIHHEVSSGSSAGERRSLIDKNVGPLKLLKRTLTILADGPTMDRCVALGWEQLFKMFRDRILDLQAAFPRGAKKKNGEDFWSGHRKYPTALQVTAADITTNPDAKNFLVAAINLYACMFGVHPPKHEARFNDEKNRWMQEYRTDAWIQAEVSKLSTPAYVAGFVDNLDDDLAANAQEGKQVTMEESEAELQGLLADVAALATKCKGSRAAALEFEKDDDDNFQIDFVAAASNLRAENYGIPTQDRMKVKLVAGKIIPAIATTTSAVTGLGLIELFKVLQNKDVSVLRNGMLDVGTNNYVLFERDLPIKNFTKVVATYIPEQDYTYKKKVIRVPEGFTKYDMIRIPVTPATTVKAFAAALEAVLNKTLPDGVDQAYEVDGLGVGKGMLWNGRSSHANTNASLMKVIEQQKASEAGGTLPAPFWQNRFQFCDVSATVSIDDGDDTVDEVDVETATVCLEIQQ

[3] = molecular target: AMP-activated protein kinase, AMPK (Homo sapiens) (UniProt P54646+O43741+P54619+Q9UGJ0+Q9Y478+Q13131+Q9UGI9); assay: AMP-dependent Kinase enzyme assay. An in vitro enzyme assay that detects ADP turnover that is directly proportional to AMPK activity. This uses naive AMPK that is activated during the assay with MK-8722; format: functional; details: 30 µM
[4] = molecular target: Sialic acid-binding Ig-like lectin 9 (Homo sapiens) (UniProt Q9Y336); assay: Hs-Siglec9 ALPHAscreen SOP 20170721; details: 10 µM
Trypanosoma cruzi = assay: Trypanosoma cruzi phosphomannomutase and mannose-1-phosphate guanylyltransferase assay; format: functional; details: 10 µM
[5] = molecular target: T2, Arginase-2, mitochondrial (Homo sapiens) (UniProt P78540); assay: in vitro enzyme assay to detect the production of urea directly proportional to the activity of Arginase II; format: functional; details: 33.3 µM; note: in the data most compounds retested in dose-response had high values
T2 sequence (whole entry): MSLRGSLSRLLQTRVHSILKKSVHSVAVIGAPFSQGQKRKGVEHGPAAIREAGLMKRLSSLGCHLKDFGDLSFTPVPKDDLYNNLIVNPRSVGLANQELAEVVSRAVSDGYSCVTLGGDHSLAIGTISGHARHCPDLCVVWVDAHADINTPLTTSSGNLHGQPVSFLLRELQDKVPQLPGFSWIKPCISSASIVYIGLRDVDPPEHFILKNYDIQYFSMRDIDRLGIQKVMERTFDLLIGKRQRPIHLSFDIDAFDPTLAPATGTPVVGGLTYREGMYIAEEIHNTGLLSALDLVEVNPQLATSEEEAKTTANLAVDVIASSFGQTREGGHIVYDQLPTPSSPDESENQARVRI

[6] = molecular target: T3, Proteasome subunit beta (Trypanosoma cruzi) (UniProt O96673); assay: Trypanosoma cruzi proteasome chymotrypsin-like activity (TcProtChymo) assay.; note: in the data most compounds retested in dose-response had high values; format: functional; details: 9.37 µM
T3 sequence (whole entry): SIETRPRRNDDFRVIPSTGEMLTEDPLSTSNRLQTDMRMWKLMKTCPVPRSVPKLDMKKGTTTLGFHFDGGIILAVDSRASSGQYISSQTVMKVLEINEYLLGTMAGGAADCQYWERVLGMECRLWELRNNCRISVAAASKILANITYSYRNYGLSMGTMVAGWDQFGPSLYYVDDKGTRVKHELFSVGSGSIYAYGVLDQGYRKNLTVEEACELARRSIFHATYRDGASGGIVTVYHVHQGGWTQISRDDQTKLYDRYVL

Homo sapiens = species on record: Homo sapiens; assay: To identify inhibition of the IFN signalling (Jak-Stat) pathway via expression of an eGFP reporter gene under the control of an IFN-stimulated response element (ISRE) containing MxA promoter.; format: functional; details: 30 µM
[7] = molecular target: T4, Tyrosyl-tRNA synthetase, putative (Trypanosoma cruzi (strain CL Brener)) (UniProt Q4DSP6); assay: Trypanosoma cruzi tyrosyl tRNA synthetase (TcYRS) _High Tyrosine SOP; format: functional; details: 30 µM; note: in the data most compounds retested in dose-response had high values
T4 sequence (whole entry): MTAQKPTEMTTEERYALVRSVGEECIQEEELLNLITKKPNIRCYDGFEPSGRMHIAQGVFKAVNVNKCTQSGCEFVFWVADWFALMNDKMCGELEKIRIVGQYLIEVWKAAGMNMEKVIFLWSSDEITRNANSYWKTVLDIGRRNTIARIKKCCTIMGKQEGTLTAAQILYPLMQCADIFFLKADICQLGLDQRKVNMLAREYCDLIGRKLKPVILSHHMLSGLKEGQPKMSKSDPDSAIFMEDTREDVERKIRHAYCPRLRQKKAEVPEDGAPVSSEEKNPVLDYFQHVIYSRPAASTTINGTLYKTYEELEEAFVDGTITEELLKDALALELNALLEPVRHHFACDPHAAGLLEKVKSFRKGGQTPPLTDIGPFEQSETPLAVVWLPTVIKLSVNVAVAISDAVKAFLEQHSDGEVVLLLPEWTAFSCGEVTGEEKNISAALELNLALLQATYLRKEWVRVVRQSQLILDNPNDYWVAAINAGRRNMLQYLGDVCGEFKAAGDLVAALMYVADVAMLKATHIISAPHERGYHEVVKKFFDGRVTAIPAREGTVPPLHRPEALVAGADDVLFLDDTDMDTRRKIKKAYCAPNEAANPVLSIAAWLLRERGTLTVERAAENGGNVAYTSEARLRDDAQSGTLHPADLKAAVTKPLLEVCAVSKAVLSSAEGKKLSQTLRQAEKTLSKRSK

[8] = molecular target: T4, Tyrosyl-tRNA synthetase, putative (Trypanosoma cruzi (strain CL Brener)); assay: Trypanosoma cruzi tyrosyl tRNA synthetase (TcYRS) SOP; format: functional; details: 30 µM
[9] = molecular target: Chromo domain-containing protein 1 (Saccharomyces cerevisiae (strain ATCC 204508 / S288c) (Baker's yeast)) (UniProt P32657); assay: ScCHD-1 Enzyme Inhibition Assay; format: functional; details: 30 µM; note: in the data most compounds retested in dose-response had high values
Chromo domain-containing protein 1 (Saccharomyces cerevisiae (strain ATCC 204508 / S288c) (Baker's yeast)), sequence (P32657 whole entry, the tested form may be a part): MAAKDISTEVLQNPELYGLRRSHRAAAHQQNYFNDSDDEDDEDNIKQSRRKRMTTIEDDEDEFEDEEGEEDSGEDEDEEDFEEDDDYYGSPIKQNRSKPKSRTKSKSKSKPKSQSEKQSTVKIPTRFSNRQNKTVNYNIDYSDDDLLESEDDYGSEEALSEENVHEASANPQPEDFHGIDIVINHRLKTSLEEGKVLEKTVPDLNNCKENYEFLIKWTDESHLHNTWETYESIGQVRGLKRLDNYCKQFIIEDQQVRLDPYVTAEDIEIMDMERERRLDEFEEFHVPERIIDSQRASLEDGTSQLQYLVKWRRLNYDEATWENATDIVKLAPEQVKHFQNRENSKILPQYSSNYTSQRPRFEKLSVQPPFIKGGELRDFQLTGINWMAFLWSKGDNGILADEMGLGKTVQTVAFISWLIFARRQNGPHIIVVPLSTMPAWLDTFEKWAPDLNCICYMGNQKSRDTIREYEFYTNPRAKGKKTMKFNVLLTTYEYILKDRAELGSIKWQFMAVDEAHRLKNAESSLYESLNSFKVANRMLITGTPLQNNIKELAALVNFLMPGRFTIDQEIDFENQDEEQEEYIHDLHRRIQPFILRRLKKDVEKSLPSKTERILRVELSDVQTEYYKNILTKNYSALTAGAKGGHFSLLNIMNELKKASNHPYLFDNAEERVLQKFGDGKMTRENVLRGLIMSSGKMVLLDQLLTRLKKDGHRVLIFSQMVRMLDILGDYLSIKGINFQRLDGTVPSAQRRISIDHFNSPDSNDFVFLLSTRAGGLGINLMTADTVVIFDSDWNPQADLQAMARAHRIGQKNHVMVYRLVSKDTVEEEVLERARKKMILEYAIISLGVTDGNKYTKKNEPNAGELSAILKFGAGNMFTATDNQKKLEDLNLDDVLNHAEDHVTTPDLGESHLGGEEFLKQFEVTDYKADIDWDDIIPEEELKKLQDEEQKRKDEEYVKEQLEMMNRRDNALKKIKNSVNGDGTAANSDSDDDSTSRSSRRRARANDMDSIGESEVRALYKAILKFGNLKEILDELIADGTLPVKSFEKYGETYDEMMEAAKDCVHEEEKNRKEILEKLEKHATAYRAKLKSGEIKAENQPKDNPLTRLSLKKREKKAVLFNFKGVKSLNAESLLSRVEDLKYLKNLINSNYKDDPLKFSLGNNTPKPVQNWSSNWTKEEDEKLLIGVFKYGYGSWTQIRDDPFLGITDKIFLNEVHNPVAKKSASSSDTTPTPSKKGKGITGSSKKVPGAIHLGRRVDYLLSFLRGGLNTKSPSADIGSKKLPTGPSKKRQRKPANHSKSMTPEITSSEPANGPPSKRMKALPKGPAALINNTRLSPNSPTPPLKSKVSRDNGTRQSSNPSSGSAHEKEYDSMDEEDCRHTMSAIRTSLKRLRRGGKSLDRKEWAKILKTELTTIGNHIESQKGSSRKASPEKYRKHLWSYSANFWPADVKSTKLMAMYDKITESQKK

Sialic acid-binding Ig-like lectin 9 (Homo sapiens), sequence (Q9Y336 whole entry): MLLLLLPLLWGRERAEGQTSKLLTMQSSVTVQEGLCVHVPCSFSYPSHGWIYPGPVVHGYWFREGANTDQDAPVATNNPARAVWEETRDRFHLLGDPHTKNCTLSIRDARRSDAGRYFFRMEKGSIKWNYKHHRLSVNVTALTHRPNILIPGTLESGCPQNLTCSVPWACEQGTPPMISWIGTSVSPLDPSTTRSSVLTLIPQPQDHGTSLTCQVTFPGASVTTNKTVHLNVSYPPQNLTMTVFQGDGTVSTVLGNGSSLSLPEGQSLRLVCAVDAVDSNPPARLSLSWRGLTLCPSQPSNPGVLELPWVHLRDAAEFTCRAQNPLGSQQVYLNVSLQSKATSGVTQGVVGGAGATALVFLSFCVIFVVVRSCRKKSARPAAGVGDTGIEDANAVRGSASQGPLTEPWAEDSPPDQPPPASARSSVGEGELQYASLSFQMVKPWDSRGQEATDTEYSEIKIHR
Protein translocase subunit SecA (Escherichia coli (strain K12)), sequence (P10408 whole entry): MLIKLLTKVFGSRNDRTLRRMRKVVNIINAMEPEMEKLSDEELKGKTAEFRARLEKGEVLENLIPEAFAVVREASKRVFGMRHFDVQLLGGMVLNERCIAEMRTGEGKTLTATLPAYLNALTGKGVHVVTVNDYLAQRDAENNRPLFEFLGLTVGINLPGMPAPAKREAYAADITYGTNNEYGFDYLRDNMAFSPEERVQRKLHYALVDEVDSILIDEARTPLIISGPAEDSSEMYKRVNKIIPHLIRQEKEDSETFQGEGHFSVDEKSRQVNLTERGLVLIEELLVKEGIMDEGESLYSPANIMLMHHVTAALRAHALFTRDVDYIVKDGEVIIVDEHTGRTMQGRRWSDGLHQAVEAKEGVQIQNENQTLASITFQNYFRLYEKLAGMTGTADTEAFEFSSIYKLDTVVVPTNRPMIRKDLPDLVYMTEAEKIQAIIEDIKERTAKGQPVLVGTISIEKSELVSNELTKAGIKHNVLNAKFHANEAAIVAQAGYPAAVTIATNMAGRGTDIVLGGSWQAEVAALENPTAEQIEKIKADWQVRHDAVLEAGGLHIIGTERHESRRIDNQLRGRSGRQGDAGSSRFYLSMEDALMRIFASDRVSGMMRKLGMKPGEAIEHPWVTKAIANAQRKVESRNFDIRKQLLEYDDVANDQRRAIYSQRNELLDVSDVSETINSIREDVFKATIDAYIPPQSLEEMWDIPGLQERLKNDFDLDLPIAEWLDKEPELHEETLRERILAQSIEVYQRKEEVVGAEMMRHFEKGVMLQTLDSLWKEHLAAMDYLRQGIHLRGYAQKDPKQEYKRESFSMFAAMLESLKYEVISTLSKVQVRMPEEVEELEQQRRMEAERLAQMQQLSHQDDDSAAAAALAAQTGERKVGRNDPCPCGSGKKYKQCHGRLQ

Row | Compound | Percent Effect [1] [%] | Percent Effect [2] [%] | Percent Effect [3] [%] | Percent Effect [4] [%] | Percent Effect (Trypanosoma cruzi) [%] | Percent Effect [5] [%] | Percent Effect [6] [%] | Percent Effect (Homo sapiens) [%] | Percent Effect [7] [%] | Percent Effect [8] [%] | Percent Effect [9] [%]
1 | Cc1nc(Nc2nccs2)cc(C2CCCN2C2CCOCC2)n1 (stereo unspecified) | -6.58 | 12.2 | 4.38 | 1.96 | 4.35 | -3.48 | 8.89 | 6.9 | 6.45 | 14.3 | -16.1
2 | COCC(O)CNC(=O)c1coc(COc2ccc3sc(C)nc3c2)n1 (stereo unspecified) | -0.0441 | 5.48 | 3.03 | 0.244 | -7.25 | 5.46 | 14.7 | 44.1 | 5.38 | 15 | -1.23
3 | CCN1CCN(Cc2coc(-c3cccc(F)c3)n2)CC1 | -2.72 | 18.2 | -12.3 | -3.56 | 5.06 | -0.356 | 16.6 | -3.8 | 9.71 | 12.2 | -12
4 | CN(CCn1cccn1)S(=O)(=O)N1CCCC1c1ccco1 (stereo unspecified) | 1.7 | -5.41 | -2.17 | -0.333 | -5.48 | 9.43 | -3.05 | 13.8 | -0.99 | -6.1 | 3.02
5 | Cn1cc(C(=O)NCc2cn3c(n2)CN(CC2CCOCC2)CC3)cn1 | -2.09 | 5.41 | 26.2 | -3.62 | -1.95 | 1.67 | 11.9 | 20.1 | 7.92 | 15.8 | -0.801
6 | Cc1nc2n(n1)CC(NCc1cc(Cl)c3c(c1)OCCCO3)CC2 (stereo unspecified) | -6.19 | 15.8 | -7.14 | 11.4 | 5.51 | -1.44 | 6.01 | 6.53 | 6.4 | 25.9 | -3.53
7 | Cc1cc(N(C)C)nc(C2(C)CCCN2C(=O)c2cnccn2)n1 (stereo unspecified) | -2.86 | 8 | 5.28 | -5.27 | 7.48 | 2.1 | 11.4 | -1.62 | 1.06 | 8.97 | -2.81
8 | CCn1cc(NC(=O)NC2CCCc3c2cnn3CCO)cn1 (stereo unspecified) | -1.35 | 5.33 | -2.07 | 4.11 | -1.07 | 1.56 | 9.77 | 4.28 | 4.92 | 11.1 | -14.2
9 | CC(NCc1ccc(Cl)o1)c1nnc2n1CCCC2 (stereo unspecified) | -1.28 | 13.5 | 2.81 | 2.02 | 0.195 | 11.2 | 15 | 24.2 | 6.93 | 18.3 | 1.09
10 | CCOC(=O)C1CCN(C(=O)Cn2ccc3cc(Br)ccc32)CC1 | -3.71 | 14.7 | -7.58 | -2.58 | 6.29 | -0.88 | 9.43 | 4.34 | 1.06 | 10.3 | -13.5
11 | c1csc(CN2CCn3c(Cn4cncn4)cnc3C2)n1 | -3.71 | 2.67 | 12.1 | 4.38 | -0.984 | 4.43 | 6.08 | -18.1 | 2.13 | 1.28 | -1.62
